Screening data: PubChem, Sanford-Burnham Center for Chemical Genomics
GC-A act – GC-A stimulated cGMP production enhancers – HEK293 GC-A cells, cGMP TR-FRET, EC30 ANP, primary screen; Atrial natriuretic peptide receptor 1 (Homo sapiens), P16066; 0% at EC30 ANP, 100% saturating ANP; activation, % at 10 µM; 370,000 tested, 0.14% active; AID 1671463, 2021; in the data active = activation above about 40%
A3G deaminase – APOBEC3G DNA deaminase inhibitors, primary screen, biochemical, fluorescence, single-stranded DNA substrate, uHTS | 330,000 tested, 0.28% active | recombinant A3G, ssDNA deamination FAM/TAMRA fluorescence | inhibition, % at 20 µM | DNA dC->dU-editing enzyme APOBEC-3G (Homo sapiens), Q9HC16 | AID 493012, 2011;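 active = inhibition of at least 40% at 20 µM, with no more than 30% in the related APOBEC3A deaminase screen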;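 also: plate controls were DMSO wells with A3G for no effect and wells lacking A3G enzyme for full effect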
GC-B act – human GC-B receptor activators, primary screen, HEK293 GC-B cells, cGMP TR-FRET, EC30 CNP; Atrial natriuretic peptide receptor 2 (Homo sapiens), P20594; 0% at EC30 CNP, 100% saturating CNP; activation, % at 10 µM; 370,000 tested, 0.11% active;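 active = activation at 10 µM reaching about 35% in either raw or pattern-adjusted values, limit read from the data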
APOBEC3A inh – APOBEC3A ssDNA deaminase inhibitors, primary screen, selectivity assay for APOBEC3G inhibitor project, biochemical, FAM/TAMRA oligo cleavage fluorescence; 330,000 tested, 0.41% active; recombinant A3A, FAM/TAMRA ssDNA deamination fluorescence; DNA dC->dU-editing enzyme APOBEC-3A (Homo sapiens), P31941; inhibition, % at 20 µM;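 active = at least 40% inhibition at 20 µM here, with at most 30% in a related deaminase screen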;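 also: plate controls were A3A with DMSO for no effect and wells lacking A3A enzyme for full effect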
FAS TE block – FAS thioesterase domain inhibitors, primary screen, biochemical, fluorescence intensity, uHTS; recombinant FAS-TE, OMFH fluorogenic substrate, fluorescence endpoint; inhibition, % at 15 µM; 360,000 tested, 0.67% active; AID 602261, 2012;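 active = compounds whose normalised, plate-corrected inhibition of enzyme fluorescence in the single-dose primary screen is 50% or more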;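 also: 0% = DMSO with enzyme and 100% = substrate without enzyme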
Target sequence (P49327 whole entry, looked up, the tested form may be a part): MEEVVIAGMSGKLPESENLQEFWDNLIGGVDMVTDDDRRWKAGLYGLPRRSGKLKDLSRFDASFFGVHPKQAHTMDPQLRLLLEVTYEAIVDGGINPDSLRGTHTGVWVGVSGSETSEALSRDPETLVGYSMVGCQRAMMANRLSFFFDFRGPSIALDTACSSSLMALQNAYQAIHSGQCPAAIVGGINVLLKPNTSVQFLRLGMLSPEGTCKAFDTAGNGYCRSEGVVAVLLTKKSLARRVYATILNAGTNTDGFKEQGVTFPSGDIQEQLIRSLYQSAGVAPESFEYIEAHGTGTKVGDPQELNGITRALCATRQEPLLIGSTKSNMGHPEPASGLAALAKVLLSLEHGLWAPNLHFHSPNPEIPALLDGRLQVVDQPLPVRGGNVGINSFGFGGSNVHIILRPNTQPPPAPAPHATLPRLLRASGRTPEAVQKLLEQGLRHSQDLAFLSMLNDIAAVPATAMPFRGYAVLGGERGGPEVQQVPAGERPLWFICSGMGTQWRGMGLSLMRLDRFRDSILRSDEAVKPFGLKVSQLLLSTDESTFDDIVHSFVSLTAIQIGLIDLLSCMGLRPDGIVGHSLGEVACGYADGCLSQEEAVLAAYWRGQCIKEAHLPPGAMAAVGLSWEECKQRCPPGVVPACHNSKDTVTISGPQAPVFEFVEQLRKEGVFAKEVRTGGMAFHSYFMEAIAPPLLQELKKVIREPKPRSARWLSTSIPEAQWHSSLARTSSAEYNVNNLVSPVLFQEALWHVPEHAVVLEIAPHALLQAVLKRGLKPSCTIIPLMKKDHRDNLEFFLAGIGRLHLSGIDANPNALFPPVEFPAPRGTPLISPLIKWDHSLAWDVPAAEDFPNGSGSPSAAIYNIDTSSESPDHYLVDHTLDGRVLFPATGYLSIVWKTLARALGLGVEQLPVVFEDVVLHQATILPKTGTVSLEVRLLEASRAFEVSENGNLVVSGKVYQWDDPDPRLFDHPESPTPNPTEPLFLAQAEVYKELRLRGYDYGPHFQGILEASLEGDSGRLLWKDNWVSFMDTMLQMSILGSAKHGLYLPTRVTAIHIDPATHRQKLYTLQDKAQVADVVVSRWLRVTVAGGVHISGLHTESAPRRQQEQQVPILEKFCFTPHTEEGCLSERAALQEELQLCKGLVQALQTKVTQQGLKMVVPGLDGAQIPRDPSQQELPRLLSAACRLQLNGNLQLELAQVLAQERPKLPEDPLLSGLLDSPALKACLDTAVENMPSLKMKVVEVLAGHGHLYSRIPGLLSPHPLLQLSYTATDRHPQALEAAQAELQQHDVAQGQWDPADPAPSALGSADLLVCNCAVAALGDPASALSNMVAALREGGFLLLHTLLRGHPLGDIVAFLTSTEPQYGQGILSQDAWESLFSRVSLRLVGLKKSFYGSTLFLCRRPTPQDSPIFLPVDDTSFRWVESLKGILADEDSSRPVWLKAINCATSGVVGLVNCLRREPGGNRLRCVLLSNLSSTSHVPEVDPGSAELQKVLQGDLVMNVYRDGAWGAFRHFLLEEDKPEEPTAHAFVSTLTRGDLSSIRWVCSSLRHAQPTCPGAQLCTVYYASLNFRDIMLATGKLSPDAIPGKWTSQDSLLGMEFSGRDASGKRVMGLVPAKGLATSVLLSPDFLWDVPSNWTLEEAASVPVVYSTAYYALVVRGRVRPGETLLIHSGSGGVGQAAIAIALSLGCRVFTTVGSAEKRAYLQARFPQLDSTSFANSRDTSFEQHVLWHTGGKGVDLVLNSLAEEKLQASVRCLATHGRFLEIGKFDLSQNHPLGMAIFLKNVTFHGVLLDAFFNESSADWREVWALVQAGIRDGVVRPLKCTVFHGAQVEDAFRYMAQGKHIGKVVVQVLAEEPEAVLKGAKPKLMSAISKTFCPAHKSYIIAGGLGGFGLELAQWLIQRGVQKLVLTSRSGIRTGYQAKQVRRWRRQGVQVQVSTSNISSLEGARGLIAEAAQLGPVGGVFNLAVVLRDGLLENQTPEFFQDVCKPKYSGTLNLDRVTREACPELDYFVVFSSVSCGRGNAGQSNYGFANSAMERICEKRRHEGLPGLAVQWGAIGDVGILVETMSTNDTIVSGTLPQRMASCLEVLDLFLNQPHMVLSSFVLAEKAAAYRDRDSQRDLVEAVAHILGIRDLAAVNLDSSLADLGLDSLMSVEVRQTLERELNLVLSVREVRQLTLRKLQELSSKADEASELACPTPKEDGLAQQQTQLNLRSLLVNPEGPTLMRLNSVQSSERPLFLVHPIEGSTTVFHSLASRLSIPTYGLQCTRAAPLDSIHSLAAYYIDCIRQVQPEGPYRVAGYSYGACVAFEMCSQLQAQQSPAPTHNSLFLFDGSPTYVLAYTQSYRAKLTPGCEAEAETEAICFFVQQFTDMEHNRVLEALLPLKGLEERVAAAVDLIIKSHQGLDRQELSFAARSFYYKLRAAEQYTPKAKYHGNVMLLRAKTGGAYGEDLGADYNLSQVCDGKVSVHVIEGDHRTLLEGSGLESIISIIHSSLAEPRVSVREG
FAS-TE conf – FAS thioesterase domain inhibitors, confirmation, biochemical, fluorescence intensity, single concentration | shares compounds with FAS TE block | recombinant FAS-TE, OMFH fluorogenic substrate | inhibition, % at 15 µM | 2,300 tested, 45% active;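 active = compounds inhibiting the enzyme by at least 50% at 15 µM in any one of the replicates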;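 also: 0% = enzyme with DMSO only and 100% = wells lacking enzyme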
* marks the source's active call; other numbers are inactive results; · = not tested or not shown. The list is not random: actives were taken first. Their share in the collection is about 1.4%.

SMILES | GC-A act | A3G deaminase | GC-B act | APOBEC3A inh | FAS TE block | FAS-TE conf
Cc1ccc(-n2c(N)c(C(=O)N3CCCCC3)sc2=S)cc1 | 2 | 37 | -1 | -2 | -12 | ·
Cc1cc(OCc2nc(N)nc(N)c2-c2ccc(Cl)c(Cl)c2)ccc1[N+](=O)[O-] | -19 | · | -13 | · | 51* | 12
COc1ccc(-c2ccc3c(c2)S(=O)(=O)c2cccc(C(=O)NCCOc4ccccc4)c2C3=O)cc1OC | · | -7 | · | 0 | -8 | ·
CN(CC(=O)Nc1ccc(Cl)c(Cl)c1)C(=O)C12CC3CC(CC(C3)C1)C2 | 2 | -5 | -8 | -1 | 54* | 19
Cc1cc(NC(=O)CSc2nc3c([nH]c4ccccc43)c(=O)n2-c2cccc(C(F)(F)F)c2)no1 | · | · | · | · | -11 | ·
CC(C)CNC(=O)OCc1cn(Cc2ccccc2F)nn1 | 2 | · | 10 | · | · | ·
O=C(c1ccc(Cl)cc1)[C@@H]1[C@@H]2C(=O)N(c3cccc4ccccc34)C(=O)[C@@H]2C2c3ccccc3C=NN21 (stereo partly drawn) | 3 | 0 | 2 | 0 | 85* | 40
CCN(CC)c1cc(Cl)c2nonc2c1N | 1 | -9 | -10 | -3 | 7 | ·
COCc1[nH]nc2c1C(c1ccc3c(c1)OCO3)N(Cc1ccccc1)C2=O (stereo not drawn) | 14 | · | -5 | · | · | ·
COc1ccc2[nH]c(=S)[nH]c2c1 | 2 | 21 | 4 | -2 | -2 | ·
NC(=S)n1[nH]c(-c2ccc([N+](=O)[O-])cc2)c(N=Nc2ccc(Cl)cc2)c1=O | · | · | · | · | 66* | 40*
Cc1nc2scc(-c3ccc(Cl)cc3)c2c(=O)o1 | 6 | -7 | 4 | -2 | 70* | 65*
O=[N+]([O-])c1ccc(/C=N/n2c(-c3ccccc3)n[nH]c2=S)cc1 | -1 | 36 | -3 | -3 | 20 | ·
O=S(=O)(c1ccccc1F)n1c(CN2CCOCC2)nc2ccccc21 | 3 | · | -8 | · | · | ·
CC#CCN1c2ccccc2[C@]23C[C@@H](C(=O)OC)N(C(=O)NCCBr)C2=NC(C(=O)OC)=C(C(=O)OC)[C@H]13 | -1 | -7 | -5 | 12 | 64* | 29
O=c1c2ccccc2n(Cc2ccco2)n1[C@@H](Cc1ccccc1)Cn1cc(-c2ccc(-c3ccccc3)cc2)nn1 | -4 | · | -1 | · | · | ·
O=C(NCC1CCCCC1)c1cc([N+](=O)[O-])ccc1Cl | -4 | -9 | -1 | -2 | 51* | 56*
O=C(c1ccncc1)N1CC[C@H]2[C@H](CCCN2Cc2ccccc2)C1 | -2 | · | 2 | · | · | ·
Cc1c(Br)c([N+](=O)[O-])nn1CC(=O)N1CCc2ccccc2C1 | 3 | -2 | -4 | 0 | 64* | 59*
CN(C)S(=O)(=O)c1ccc(C(=O)Nc2cc(S(=O)(=O)Nc3ccccc3Cl)ccc2N2CCCCC2)cc1 | -6 | -1 | -3 | -2 | 73* | 22
CN(C)/C=C(/C(=O)c1ccc(Cl)c(Cl)c1)S(C)(=O)=O | 0 | -4 | -2 | -2 | -6 | ·
O=[N+]([O-])c1ccc(CN2CC(N3CCC(Cc4ccccc4)CC3)CS2(=O)=O)cc1 (stereo not drawn) | 3 | · | -1 | · | 51* | 57*
